Assay outcomes (PubChem)
Sampled rows, rich in hits. Any-hit rate of the full collection: about 12%.
SARS PLP yeast = qHTS of Yeast-based Assay for SARS-CoV PLP. Potency, µM (highest dose often 32.9 µM), without a hit: top-dose activity, positive = growth rescue, usual class: activators. S. cerevisiae expressing SARS-CoV PLpro, growth rescue. 330,000 compounds, 0.19% hits; calls by dose curve; further: 0% is about no effect; nearly all actives have a fitted effect of over 55% in size
Pf growth 48h = Primary qHTS for delayed death inhibitors of the malarial parasite plastid, 48 hour incubation | P. falciparum luciferase growth in erythrocytes, 48 h | Potency, µM (highest dose often 28.7 µM), without a hit: at the top dose activity change, negative = inhibition, hits mostly inhibitors | 310,000 compounds, 5.9% hits; further: on the % scale 0 is the no-effect control and ±100 the full control effect
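Luminescence readout; reporter = integrated firefly luciferase in P. falciparum. RBC culture at 2% hematocrit, 0.1% parasitemia final, 37 C/5% CO2; decreased signal taken as growth inhibition.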
Pf growth 96h = Primary qHTS for delayed death inhibitors of the malarial parasite plastid, 96 hour incubation. P. falciparum luciferase reporter growth, 96 h. Potency, µM (series often up to 28.7 µM), for the others: at the highest dose activity change, negative = inhibition, hits mostly inhibitors. 320,000 compounds, 6.9% hits. AID 504834, 2011; further: on the % scale 0 is the no-effect control and ±100 the full control effect
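Two-generation exposure (96 h) targets delayed-death phenotype. Reporter parasites carrying integrated firefly luciferase, in red cells at 2% hematocrit and 0.05% parasitemia final, kept at 37 C, 5% CO2; luminescence loss indicates inhibition.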
AmpC inh detg = qHTS Inhibitors of AmpC Beta-Lactamase (assay with detergent); P00811; AmpC hydrolysis of nitrocefin, absorbance 480 nm, 0.01% Triton; Potency, µM (highest dose often 114 µM), inactives show at the top dose activity change, negative = inhibition, most hits filed as inhibitors; 370,000 compounds, 0.041% hits;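 further: 0% = no-compound wells and -100% = no-enzyme wells; nearly all actives have a fitted effect of over 25% in size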
Target sequence (P00811 whole entry, looked up): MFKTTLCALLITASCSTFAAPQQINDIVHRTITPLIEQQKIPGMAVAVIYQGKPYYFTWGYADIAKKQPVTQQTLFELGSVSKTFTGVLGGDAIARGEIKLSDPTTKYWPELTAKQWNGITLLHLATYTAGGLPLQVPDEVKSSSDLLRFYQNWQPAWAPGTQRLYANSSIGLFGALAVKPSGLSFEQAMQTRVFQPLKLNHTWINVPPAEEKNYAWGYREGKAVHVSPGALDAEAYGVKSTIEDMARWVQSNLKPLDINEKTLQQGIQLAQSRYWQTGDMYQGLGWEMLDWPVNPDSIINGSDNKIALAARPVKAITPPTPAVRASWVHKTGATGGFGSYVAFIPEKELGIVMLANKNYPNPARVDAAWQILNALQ
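AmpC (5.3 nM in the dispensed reagent) in 20 mM phosphate pH 7.0 with 0.01% (detergent screen) or 0.0001% Triton X-100 was preincubated with compounds for 15 min at room temperature. Nitrocefin was then added from an 800 uM solution, and hydrolysis was followed at 480 nm.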
Sm TGR inh = qHTS Assay for the Inhibitors of Schistosoma Mansoni Peroxiredoxins. Schistosoma mansoni thioredoxin glutathione reductase (TGR), Q962Y6. purified TGR, DTNB reduction, TNB absorbance 405 nm. Potency, µM (top dose mostly 114 µM), inactives show at the top dose activity change, negative = inhibition, hits mostly inhibitors. 360,000 compounds, 3% hits; further: on the % scale 0 is the no-effect control and ±100 the full control effect; nearly all actives have a fitted effect of over 60% in size
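TGR 20 nM + NADPH 100 uM (dispensed conc.), cpd preinc 15 min RT; start with NADPH (500 uM addition) then DTNB (15 mM addition). Kinetic TNB absorbance, 405 nm filter. Four-parameter Hill fit across titration.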
AmpC no deterg = qHTS Inhibitors of AmpC Beta-Lactamase (assay without detergent); AmpC nitrocefin hydrolysis, absorbance 480 nm, 0.0001% Triton; Potency, µM (doses to about 57.1 µM), inactives show top-dose activity change, negative = inhibition, actives largely listed as inhibitors; 330,000 compounds, 0.52% hits;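 further: plate controls were no compound for no effect and no enzyme for full effect; nearly all actives have a fitted effect of over 20% in size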
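20 mM phosphate pH 7.0 + 0.01% (detergent screen) or 0.0001% Triton X-100; 5.3 nM AmpC reagent; cpd preinc 15 min RT; nitrocefin (800 uM stock) to start; A480 q20 s × 4 min; Activity was normalised to no-enzyme and no-compound control wells.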
An asterisk follows results filed as active; ? = inconclusive; / = no result given; ! = a repeat was not active; [ ] = remark or other dose. Unless noted, the call rests on the fitted dose curve; in most records, active means well fitted curve in the direction sought with a large enough effect; inconclusive means small, poorly fitted or top-dose-only effect, or another doubt; inactive means no such curve, though single readings can be large; an effect the other way counts as inactive or inconclusive. Potency means the concentration at half of the fitted maximal effect.

SMILES	SARS PLP yeast	Pf growth 48h	Pf growth 96h	AmpC inh detg	Sm TGR inh	AmpC no deterg
COC(=O)C1=C(C)NC(=S)NC1c1ccc(-c2cccc(Cl)c2)o1 (centres undefined)	-14%	?	?	0%	8.9µM*	?
COCCn1c(SC(C)C(=O)Nc2ncc(Cl)cc2Cl)nc2ccccc21 (centres undefined)	-6%	?	/	-12%	1%	53%
CCOC(=O)Cn1c(=O)cc(-c2ccccc2)c2c(C)nn(C)c21	/	/	/	0%	6%	/
CCOc1ccc(N(C(=O)c2cnsn2)C(C(=O)NC2CCCCC2)c2ccncc2)cc1 (centres undefined)	13%	?	1.2µM*	?	-9%	34%
CC1CCN(S(=O)(=O)c2ccc3c(c2)N(CC(=O)NCc2cccnc2)C(=O)CS3)CC1	-7%	-19%	102%	?	-29%	-18%
CNC(=O)COC(=O)c1ccccc1C(=O)c1ccc(Cl)c([N+](=O)[O-])c1	0%	?	-4%	?	35µM*	150%
CN(C)Cc1nnnn1-c1cccc(-n2nnnc2CN(C)C)c1	-1%	24%	36%	6%	4%	-19%
CC1(C)C2CCC1(C)C(OCC[N+](C)(C)CC(=O)OC1CCCCC1)C2 (centres undefined)	-5%	1.5µM*	0.52µM*	0%	-5%	142%
COC(=O)/C(=C1/Oc2ccc(C(C)(C)C)cc2S1)C(F)(F)F	0%	57%	?	-9%	-4%	-8%
Cc1ccc(C(=O)OCC(=O)N2CCc3ccccc32)cc1	-3%	142%	66%	3%	17%	-18%
COc1ccc(-c2nc3ccc(C4=C(C)CC(=O)NN4)cc3[nH]2)cc1	/	?	7.6µM*	/	/	/
Cc1cc(C(=O)OCC(=O)NNC(=O)c2cccs2)ccc1[N+](=O)[O-]	-3%	35%	15%	-13%	1%	-24%
N#Cc1ncc(C(F)(F)F)cc1Sc1ccccc1N	12%	-5%	/	4%	-1%	-19%
CC(=O)OCCNc1cc(SCc2ccco2)c2nonc2c1[N+](=O)[O-]	5%	4%	6%	-6%	21%	-15%
O=C(Nc1nc2ccccc2s1)Nc1ccc([N+](=O)[O-])cc1Cl	1%	?	1µM*	-8%	0%	-36%
CC(C)Cn1c(SCC(=O)N2CC(=O)Nc3ccccc32)nc2ccccc21	-5%	?	?	0%	1%	-11%
CCN1CCN(Cc2ccc(NC(=O)c3cc(NC(=O)c4cnnc5ccccc45)cc(OC)c3)cc2C(F)(F)F)CC1	0%	2.3µM*	2.9µM*	4%	4%	98%
Cn1ccnc1SCCNC(=O)CCc1nnc(CCc2ccccc2)o1	0%	13%	10µM*	0%	11%	54%
Cc1nn(C)c(C(=O)NC(=S)Nc2ccccc2Br)c1Cl	-5%	12%	51%	1%	-6%	-2%
CCOP(=O)(OCC)C(Nc1ccccn1)c1ccccc1 (centres undefined)	7%	26%	32%	?	-8%	-5%
CCOc1ccc(OCCCC(=O)ON=C(N)c2ccccc2C)cc1	5%	-20%	-22%	5%	-4%	-18%
O=C(c1ccc2ccccc2c1)N1CCN(c2ccc([N+](=O)[O-])c(N3CCOCC3)c2)CC1	-8%	7.4µM*	8.3µM*	-2%	-7%	92%
Cc1nc2ccccn2c1/C(O)=C1\C(=O)C(=O)N(CCN2CCOCC2)C1c1cccs1 (centres undefined)	-7%	-5%	6%	-11%	?	-10%
CCN1CCN(S(=O)(=O)c2c[nH]c(C(=O)OC)c2)CC1	-2%	0%	-11%	-2%	7%	-7%
CCOC(=O)C1CCCN(C(=O)CCCn2nnnc2CN2CCOCC2)C1 (centres undefined)	-1%	-9%	?	-11%	40µM*	-8%
SMILES	SARS PLP yeast	Pf growth 48h	Pf growth 96h	AmpC inh detg	Sm TGR inh	AmpC no deterg
C=C(CO)CC1CC(O)[C@]2(C)OC3CC4OC5C[C@]6(C)O[C@]7(C)CCC8OC9C[C@]%10(C)OC%11C(C)=CC(=O)OC%11CC%10OC9C[C@@H](C)C8OC7CC6O[C@]5(C)C/C=C\C4OC3CC2O1 (some centres undefined)	0%	/	/	1%	4%	152%
CC1=CC(C)(C)Nc2ccc(OC(=O)c3cccnc3)cc21	-18%	5.2µM*	/	?	-14%	10%
CC(C)c1ccc(OCC(=O)Nc2cccc3c2CCCC3)cc1	0%	0%	30%	5%	11%	-12%
Cc1ccccc1CSc1cn(CCNC(=O)c2cccs2)c2ccccc12	/	/	/	0%	-2%	/
COc1ccccc1CNC(=O)c1ccc(-c2nc(CS(=O)c3ccccc3)c(C)o2)cc1 (centres undefined)	/	/	/	3%	?	/
O=c1cc(CSc2nnc3ccccn23)c2c(ccc3ccccc32)o1	-6%	12%	13%	-10%	45µM*	-41%
CCCn1c(CCC(=O)Nc2ccccc2Cc2ccccc2)nc2cc(S(=O)(=O)N3CCOCC3)ccc21	7%	/	2.3µM*	?	-3%	121%
COc1cc(/C=C2/CCC/C(=C\c3cc(O)c(OC)c(Cl)c3)C2=O)cc(Cl)c1O	1%	?	0.13µM*	-9%	0%	-53%
Cc1ccc(CNC(=S)Nc2ccc(OC(F)F)cc2C)cc1	-8%	-18%	?	-7%	-3%	-16%
CCOc1ccc(CN(C)C(=O)c2cc(S(=O)(=O)N3CCCC3)ccc2C)cc1	2%	12µM*	?	-4%	-4%	71%
O=C(CNC1CCN(Cc2ccccc2)CC1)Nc1ccc(S(=O)(=O)N2CCCCC2)cc1	0%	?	?	-4%	0%	14%
CC(C)[C@H]1CN=C2N(CCNC(=O)CCC3CCCCC3)[C@H](Cc3ccc(O)cc3)CN21	-3%	9.3µM*	?	4%	7.9µM*	15%
CCCC(=O)N1c2nc(-c3ccco3)nn2C2(CCCCC2)[C@@H]2CCCC[C@@H]21	/	/	/	15%	35µM*	/
CCN(CC)CCCNC(=S)N(Cc1cccnc1)Cc1cc2cccc(C)c2[nH]c1=O	0%	?	?	6%	0%	23%
COc1ccc(OC)c(N(CC(=O)NN=C2CCN(C)CC2)S(=O)(=O)c2ccccc2)c1	2%	-7%	51%	-2%	0%	-37%
CCOc1ccccc1NC(=O)Cn1c(=O)nc(-c2ccccc2F)c2cc(Cl)ccc21	/	/	/	5%	-12%	/
Cc1cc(C)c(OCC(=O)Nc2nnc(C3CC3)s2)c(C)c1	5%	-19%	7%	?	-1%	-15%
CNC(=S)Nc1cccc(C(=O)OC)c1	0%	17%	0%	13%	32µM*	-12%
CCOc1ccccc1NC(=O)CCc1c(C)nc2c(c(C)nn2-c2ccccc2)c1C	/	/	/	14%	5%	/
